{
  "source": "PubChem BioAssay AID1254",
  "about": "(The Scripps Research Institute Molecular Screening Center, 2008)",
  "note": "Hit rate of the full screen: of about 1,200 compounds, about 250 (21%) were called active. These entries were drawn from the full list. A number with no mark means an inactive call. No stated cut-off is given here; in the data, active means inhibition above about 20%; inactive means the rest.",
  "data": [
    {"biological_target": "Neuropeptide Y receptor type 1 (Homo sapiens) (UniProt P25929)", "sequence (P25929 whole entry, looked up)": "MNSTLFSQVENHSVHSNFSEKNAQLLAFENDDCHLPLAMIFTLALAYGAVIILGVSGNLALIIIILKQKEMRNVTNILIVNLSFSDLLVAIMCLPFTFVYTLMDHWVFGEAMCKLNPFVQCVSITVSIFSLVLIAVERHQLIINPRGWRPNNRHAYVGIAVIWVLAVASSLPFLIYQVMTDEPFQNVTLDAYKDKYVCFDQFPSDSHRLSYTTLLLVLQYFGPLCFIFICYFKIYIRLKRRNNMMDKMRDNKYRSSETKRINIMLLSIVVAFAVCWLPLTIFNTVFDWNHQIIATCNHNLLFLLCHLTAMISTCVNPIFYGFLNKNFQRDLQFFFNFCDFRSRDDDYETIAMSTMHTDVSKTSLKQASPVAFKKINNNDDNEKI", "experiment": "NPY-Y1 receptor antagonists, retest of hits, confirmation, HEK293-CNG cells, membrane potential fluorescence, triplicate (AID 1254);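 further: 0% = vehicle with agonist plus stimulus and 100% = stimulus alone without agonist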", "conditions": "cAMP, at 3.6 µM, active compounds read high, NPY challenge against isoproterenol-raised cAMP", "values": [
      {"smiles": "O=C(CSc1nc2cc3c(cc2c(=O)n1CCC1=CCCCC1)OCO3)NCc1ccco1", "inhibition": "4.77%"},
      {"smiles": "Cc1ccccc1Nc1scc(-c2ccc(Br)cc2)[n+]1-c1ccccc1C", "inhibition": "18.4%"},
      {"smiles": "CCC(=O)c1c[nH]c(C(=O)NCC2CCCO2)c1", "note": "(stereo not drawn)", "inhibition": "0.28%"},
      {"smiles": "Cc1ccc(Cn2c(NC(=O)c3ccco3)nc3ccccc32)cc1", "inhibition": "17.4%"},
      {"smiles": "CCCC(=O)Nc1nc2ccc(NC(=O)c3c(F)c(F)c(OC)c(F)c3F)cc2s1", "inhibition": "6.69%"},
      {"smiles": "Cc1ccc(/C=N/NC(=O)COc2ccccc2-c2ccccc2)cc1", "inhibition": "11.6%"},
      {"smiles": "c1ccc(-c2ccccc2OCCN2CCCCC2)cc1", "inhibition": "4.72%"},
      {"smiles": "CCCOc1ccc2c3c(c(=O)oc2c1OCCC)CCC3", "inhibition": "5.13%"},
      {"smiles": "Oc1ccc(-c2[nH]ncc2-c2nc3ccccc3s2)c(O)c1", "inhibition": "53% (active)"},
      {"smiles": "CC(Oc1ccc2ccccc2c1)C(=O)NNC(=S)NC(=O)c1ccco1", "note": "(stereo not drawn)", "inhibition": "10.5%"},
      {"smiles": "CC(=O)OC(C)C[N+](C)(C)C", "note": "(stereo not drawn)", "inhibition": "15.3%"},
      {"smiles": "OC(COCCC12CC3CC(CC(C3)C1)C2)CN1CCCCC1", "note": "(stereo not drawn)", "inhibition": "3.08%"},
      {"smiles": "CCOC(=O)c1nn(-c2cccc(C)c2)cc1C(=O)c1ccccc1", "inhibition": "5.58%"},
      {"smiles": "CCS(=O)(=O)n1nc(-c2ccccc2)nc1SCc1ccccc1", "inhibition": "13.5%"},
      {"smiles": "Cc1cc(C)c2[nH]c(=O)c(CN(Cc3ccccc3)C(=S)NCCCN(C)C)cc2c1", "inhibition": "15.2%"},
      {"smiles": "COc1ccc(-c2[nH]nc(-c3ccccc3)c2-c2nc3ccccc3[nH]2)cc1", "inhibition": "13.6%"},
      {"smiles": "CCOC(=O)CSc1nc2c(sc(=S)n2CCc2ccccc2)c(=O)n1Cc1ccco1", "inhibition": "18.3%"},
      {"smiles": "COC(=O)c1ccc(C(NC(=O)OCc2ccccc2)/C(C)=C/[C@@H](C)C(=O)NCc2ccc(OC)c(OC)c2)cc1", "note": "(stereo partly drawn)", "inhibition": "15.9%"},
      {"smiles": "Cc1ccc2nc(-c3ccccn3)cc(C(=O)Nc3ccc4c(c3)OCO4)c2c1", "inhibition": "27% (active)"},
      {"smiles": "O=C(/C=C/c1ccco1)Nc1cccc(-c2nc3ccccc3[nH]2)c1", "inhibition": "2.58%"},
      {"smiles": "O=C(Cc1cccs1)N(CC1CCCO1)C1(C(=O)NC2CCCCC2)CCCCC1", "note": "(stereo not drawn)", "inhibition": "9.42%"},
      {"smiles": "CCc1ccc(CNC(=O)C2CCCN(c3nc4ccccc4o3)C2)cc1", "note": "(stereo not drawn)", "inhibition": "13.2%"},
      {"smiles": "OCC1(CCc2ccccc2)CCN(Cc2ccc3nsnc3c2)CC1", "inhibition": "9.69%"},
      {"smiles": "CCCSc1nc(NCc2ccco2)c2c3c(sc2n1)COC(C)(CC)C3", "note": "(stereo not drawn)", "inhibition": "10.4%"},
      {"smiles": "CCN1CCN(CCNC(=O)c2ccc(/C=C3/Sc4ccccc4N(Cc4cccc(C)c4)C3=O)cc2)CC1", "inhibition": "14.5%"},
      {"smiles": "COc1ccccc1C1C2=C(COC2=O)Nc2cc3c(cc21)OCO3", "note": "(stereo not drawn)", "inhibition": "2.86%"},
      {"smiles": "COc1ccc(C(=O)CSc2nnc(COc3ccccc3)n2Cc2ccco2)cc1", "inhibition": "5.39%"},
      {"smiles": "CCCCc1c(O)nc2n(c1=O)CCS2", "inhibition": "1.41%"},
      {"smiles": "CCOC(=O)N1CCN(S(=O)(=O)c2ccc(C(=O)Nc3ccc(F)cc3F)cc2)CC1", "inhibition": "2.56%"},
      {"smiles": "Cc1ccc(N2C(=O)C3N=NN(CC(=O)N4N=C(c5cccc6ccccc56)CC4c4ccccc4)C3C2=O)cc1", "note": "(stereo not drawn)", "inhibition": "0.57%"},
      {"smiles": "CCOC1CCCCC1NS(=O)(=O)c1ccc(Cl)cc1", "note": "(stereo not drawn)", "inhibition": "-0.15%"},
      {"smiles": "Cc1ccc(SCCC(=O)OCC(=O)Nc2ncc(Cl)cc2Cl)cc1", "inhibition": "5.19%"},
      {"smiles": "COC(=O)c1ccc(COC(=O)c2c(C)nn(Cc3ccccc3Cl)c2Cl)o1", "inhibition": "7.48%"},
      {"smiles": "CC(C)Cn1cnc2c1c(=O)n(CC(O)c1ccccc1)c(=O)n2CC(C)C", "note": "(stereo not drawn)", "inhibition": "-1.75%"},
      {"smiles": "CC(=O)N1CC(C)c2scc(C)[n+]2-c2ccccc21", "note": "(stereo not drawn)", "inhibition": "-0.57%"},
      {"smiles": "COc1cccc(CNCCc2c[nH]c3ccccc23)c1OCc1ccccc1F", "inhibition": "9.73%"},
      {"smiles": "Fc1ccc(-c2nnc(CSc3nnc(-c4ccc5c(c4)OCO5)o3)o2)cc1", "inhibition": "10.1%"},
      {"smiles": "c1ccc2c(NC3C4CC5CC(C4)CC3C5)nc(N3CCOCC3)nc2c1", "note": "(stereo not drawn)", "inhibition": "25.2% (active)"},
      {"smiles": "O=S(=O)(O)c1nc2ccccc2n1Cc1ccc(Cl)cc1", "inhibition": "5.94%"},
      {"smiles": "Cc1cc(C(C)(C)C)oc1C(=O)N(CC(=O)NC1CCCC1)Cc1ccc(Cl)cc1", "inhibition": "25.8% (active)"},
      {"smiles": "O=C(c1cc(-c2ccc(O)cc2)on1)N1CCCc2ccccc21", "inhibition": "2.54%"},
      {"smiles": "O=C(NCCc1ccc2c(c1)OCCO2)c1cc2ccccc2o1", "inhibition": "13.2%"},
      {"smiles": "CC(C)(C)NCc1cc(Br)ccc1OC1CCCC1", "inhibition": "21.6% (active)"},
      {"smiles": "COc1cc2c(C(=O)N3CCN(C)CC3)c(CSc3ccccc3)n(C)c2cc1Br", "inhibition": "20.6% (active)"},
      {"smiles": "COc1ccccc1N1CCN(C(=O)CN(Cc2ccc(Cl)cc2)S(C)(=O)=O)CC1", "inhibition": "11.6%"},
      {"smiles": "C/C(=N\\NC(=S)NCc1ccccc1)c1ccc(Cl)cc1", "inhibition": "4.98%"},
      {"smiles": "O=C(NCCCN1CCOCC1)c1cnn2c(-c3ccccc3)cc(-c3ccccc3)nc12", "inhibition": "25% (active)"},
      {"smiles": "CCCCCCCCn1c2c(c(=N)c3c1CCC3)CCCC2", "inhibition": "64.7% (active)"},
      {"smiles": "COC(=O)C1=C(Nc2ccc(C)cc2)C=C(C)C(C(=O)OC)C1c1ccc(F)cc1", "note": "(stereo not drawn)", "inhibition": "19%"},
      {"smiles": "O=C(CN1CCN(c2ncc(C(F)(F)F)cc2Cl)CC1)Nc1ccc2c(c1)OCO2", "inhibition": "12.4%"},
      {"smiles": "CCCCn1nc(C(=O)N2CCc3ccccc32)c2ccccc2c1=O", "inhibition": "3.55%"},
      {"smiles": "Cc1ccc(C(=O)N/C(=C/c2ccc(-c3cccc([N+](=O)[O-])c3)o2)C(=O)NCCCN(C)C)cc1", "inhibition": "9.75%"},
      {"smiles": "Cc1nc(-c2ccccc2)sc1C(=O)/C=C/c1ccccc1", "inhibition": "7.83%"},
      {"smiles": "CC1CN(CCCOc2ccccc2-c2ccccc2)CC(C)O1", "note": "(stereo not drawn)", "inhibition": "2.5%"},
      {"smiles": "COc1ccc(C2Nc3ccccc3C(=O)N2Cc2ccccc2)cc1Cn1nnc2ccccc21", "note": "(stereo not drawn)", "inhibition": "11.8%"},
      {"smiles": "Cc1ccc(C(=O)C[n+]2cc(-c3ccccc3)n3c2CCCCC3)cc1", "inhibition": "22.1% (active)"},
      {"smiles": "Clc1ccccc1-c1cc(COc2ccc3ccccc3c2)no1", "inhibition": "13.6%"},
      {"smiles": "NC(N)=N/N=C/c1ccc(OCc2ccc(Cl)cc2Cl)cc1", "inhibition": "11.7%"},
      {"smiles": "O=C(CSc1nnnn1C1CCCC1)Nc1ccc2c(c1)OCCO2", "inhibition": "10.8%"},
      {"smiles": "CC(Nc1nc(N2CCN(CCO)CC2)nc2ccccc12)c1ccccc1", "note": "(stereo not drawn)", "inhibition": "4.06%"},
      {"smiles": "CCCOC(=O)c1[nH]c2c(c1C)C(=O)CC(c1cccs1)C2", "note": "(stereo not drawn)", "inhibition": "7.07%"},
      {"smiles": "Cc1ccc(-c2cc(C(=O)N3CCc4ccccc4C3)no2)cc1", "inhibition": "10.9%"},
      {"smiles": "CCCCCCC(=O)Nc1nc(C)c(-c2csc(Nc3cccc(OC)c3)n2)s1", "inhibition": "17.8%"},
      {"smiles": "CN(C)CCCCCN(C)Cc1cc2ccccc2o1", "inhibition": "9.51%"},
      {"smiles": "O=C1c2cccnc2C(Nc2ccc(S(=O)(=O)N3CCCCCC3)cc2)N1Cc1ccccc1", "note": "(stereo not drawn)", "inhibition": "0.2%"},
      {"smiles": "COc1ccc(CCN(C(=O)COc2ccccc2)c2nc(-c3ccccc3)cs2)cc1OC", "inhibition": "13.1%"},
      {"smiles": "CS(=O)(=O)N1CCCC(C(=O)N2CCOCC2)C1", "note": "(stereo not drawn)", "inhibition": "-0.5%"},
      {"smiles": "COc1ccc(C(c2nnnn2C2CCCCC2)N2CCN(c3ccccc3F)CC2)cc1", "note": "(stereo not drawn)", "inhibition": "15%"}
    ]}
  ]
}
